Screening results as filed in PubChem BioAssay.
Sm TGR block – inhibitors of Schistosoma mansoni thioredoxin glutathione reductase; purified TGR, DTNB reduction, TNB absorbance 405 nm; 360,000 compounds, 3% hits; Q962Y6; Potency, µM (top dose mostly 114 µM), for the others: top-dose activity change, negative = inhibition, hits mostly inhibitors; AID 485364; also: potency is read from the fitted curve at half-maximal effect; % is scaled to controls: 0 for no effect and ±100 for the full control effect; nearly all actives have a fitted effect of over 60% in size
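First, TGR (20 nM dispensed) and NADPH were mixed with compound. Second, a 15 min room-temperature incubation followed. Third, further NADPH and then DTNB were added to start the reaction. Finally, TNB absorbance was monitored kinetically.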
Tb PYK inh – inhibitors of Trypanosoma brucei pyruvate kinase; Q57TT1; 410,000 compounds, 0.12% hits; TbPYK enzyme, Kinase-Glo Plus ATP luminescence, 45 min; Potency, µM (doses to about 76.8 µM), without a hit: at the highest dose activity, negative = inhibition, actives largely listed as inhibitors; also: potency is read from the fitted curve at half-maximal effect; % is scaled to controls: 0 for no effect and ±100 for the full control effect; nearly all actives have a fitted effect of over 50% in size
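Luminescence from Kinase-Glo Plus, added after a 45-minute room-temperature reaction, served as the end-point read-out. The enzyme and substrate were preincubated with compound before ADP (130 uM final) initiated turnover. Concentration-effect curves came from normalized qHTS data.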
Cycloheximide cs – counter-screen hit for Shiga toxin inhibitors, cycloheximide; 300,000 compounds, 12% hits; cell reporter, cycloheximide protein synthesis inhibition counterscreen; max response, %; AID 2314; in the data active = max response mostly above about 13%, no sharp cut-off; inactive = mostly below about 14%; also: read at 38.3 µM for the half of the compounds with a filed dose; 0% is about no effect
LmPK inhibitor – blocks Leishmania mexicana pyruvate kinase activity; 290,000 compounds, 0.37% hits; purified LmPK, Kinase-Glo ATP luminescence, 1 h; Potency, µM (doses to about 57.5 µM), without a hit: at the highest dose activity change, negative = inhibition, hits mostly inhibitors; AID 1721; Q27686; also: potency is read from the fitted curve at half-maximal effect; % is scaled to controls: 0 for no effect and ±100 for the full control effect
Target sequence (Q27686 whole entry, looked up): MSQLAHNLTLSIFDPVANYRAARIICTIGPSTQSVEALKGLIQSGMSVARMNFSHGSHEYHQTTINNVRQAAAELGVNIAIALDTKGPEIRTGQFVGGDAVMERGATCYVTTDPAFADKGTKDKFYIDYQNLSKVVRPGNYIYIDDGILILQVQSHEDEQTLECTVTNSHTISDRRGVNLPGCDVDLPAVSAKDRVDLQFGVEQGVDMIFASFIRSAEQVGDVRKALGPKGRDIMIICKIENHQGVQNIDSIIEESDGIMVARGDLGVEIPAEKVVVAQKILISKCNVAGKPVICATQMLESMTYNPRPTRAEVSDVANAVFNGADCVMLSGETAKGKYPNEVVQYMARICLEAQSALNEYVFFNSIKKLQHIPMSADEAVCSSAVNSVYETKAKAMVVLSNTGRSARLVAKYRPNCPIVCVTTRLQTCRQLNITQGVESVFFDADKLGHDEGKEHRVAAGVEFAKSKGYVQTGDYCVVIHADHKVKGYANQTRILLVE
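Pyruvate kinase activity monitored as ATP production (luciferase luminescence). Conditions: 0.1 nM enzyme, 0.5 mM PEP, 0.1 mM ADP, 1 h, RT; normalized against uninhibited and no-enzyme wells.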
FBPA Giardia inh – blocks Giardia fructose-bisphosphate aldolase activity. purified Giardia FBPA. 290,000 compounds, 0.71% hits. A8B2U2. Potency, µM (series often up to 59.6 µM), inactives show top-dose activity, negative = inhibition, actives largely listed as inhibitors; also: potency is read from the fitted curve at half-maximal effect; % is scaled to controls: 0 for no effect and ±100 for the full control effect; nearly all actives have a fitted effect of over 55% in size
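40 nM FBPA preincubated 10 min at RT with compound (up to 57.5 uM final), then substrate plus GAPDH/TPI/NAD/arsenate coupling and diaphorase/resazurin added. Fluorescence read after 20 min at RT, 525/598 nm.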
Shiga inhibitor – inhibitors of Shiga toxin in Vero cells; Vero cells, Shiga toxin protein synthesis inhibition reporter; inhibition, % at 38.7 µM; 290,000 compounds, 9.2% hits; AID 2315; in the data active = inhibition mostly above about 28%, no sharp cut-off; inactive = mostly below about 43%; also: 0% is about no effect
Starred values were filed as active, the others as inactive; ? = inconclusive; / = not tested or not shown; + = active, no number. This is one part of a sample in which hits are shown more often than they occur. Unless noted, calls follow the shape of the dose curve; as a rule, active = well fitted curve in the direction sought with a large enough effect; inconclusive = small, poorly fitted or top-dose-only effect, or another doubt; inactive = no such curve, though single readings can be large; an effect the other way counts as inactive or inconclusive.

SMILES | Sm TGR block | Tb PYK inh | Cycloheximide cs | LmPK inhibitor | FBPA Giardia inh | Shiga inhibitor
CC(C)(CO)NC(=O)c1ccc2c(c1)C(=O)c1ccccc1-2 | 12% | 6% | 51* | 1% | 0% | 86*
COc1cc(/C=N/n2c(-c3ccccc3)n[nH]c2=S)cc(OC)c1O | 32µM* | ? | 9 | -12% | -15% | 14
CC(C)C(=O)N1CCC(Cc2ccccc2)CC1 | 0% | -1% | -3 | -1% | 15% | -10
CCNCCCNCCCCNCCCNCC | / | / | / | / | 2% | /
COc1ccc(Cc2nnc(NC(=O)c3ccccc3F)s2)cc1OC | -7% | 1% | -3 | 0% | -6% | -9
COc1ccc(/C(N)=N/OC(=O)Cc2ccccc2[N+](=O)[O-])cc1 | -2% | 4% | 31* | -3% | 0% | 40
Clc1ccc(-n2ncc3c(NCc4cccs4)ncnc32)cc1 | 15% | / | -5 | 6% | 4% | -5
O=c1c(Br)c(N2CCOCC2)cnn1-c1ccccc1 | 2% | 6% | 18* | 3% | 5% | 92*
Oc1ccc(/C=N/n2c(-c3ccccc3)n[nH]c2=S)cc1Br | -23% | 1% | -5 | ? | -15% | -1
CCOC(=O)COc1ccccc1C(=O)c1cnn(-c2ccccc2)c1 | -1% | 5% | 59* | -6% | -4% | 111*
CCCOc1ccc(C2c3c(-c4ccccc4O)n[nH]c3C(=O)N2CCc2ccccc2)cc1OCC (configuration not stated) | 1% | -2% | / | / | / | /
COc1ccc(C(=O)NC(=S)NCC2CCCO2)cc1 (configuration not stated) | -18% | -3% | 42* | -1% | 0% | 54*
O=[N+]([O-])c1ccc(Oc2ccc(OCc3ccccc3)cc2)nc1 | -4% | -1% | -1 | -4% | 1% | -6
CCC(NC(=O)c1cc(COc2ccc(Cl)cc2OC)on1)c1ccncc1 (configuration not stated) | 0% | 1% | 38* | 1% | / | 76*
Cc1nc2ccc(-c3nc4ccccc4o3)cc2[nH]1 | 13% | -3% | 52* | -15% | 4% | 68*
NC(N)=NN=C(/C=C/c1ccc([N+](=O)[O-])o1)/C=C/c1ccc([N+](=O)[O-])o1 | / | 3% | / | / | / | /
CCOc1cc(OCC)cc(C(=O)NCc2ccco2)c1 | -12% | -11% | 1 | -7% | -5% | -6
NNC(=O)c1ccc(COc2ccc3ccccc3c2)o1 | 6% | -1% | 19* | 5% | -4% | 34*
O=C(c1ccc(CS(=O)(=O)c2ccc(Br)cc2)o1)N1CCN(c2ncccn2)CC1 | 50µM* | -2% | -1 | 0% | 3% | -7
O=C(CCN1CCOCC1)c1ccc(N2CCCCC2)cc1 | 14µM* | -8% | / | / | / | /
COc1cc(OC)cc(C(=O)NNC(=S)Nc2ccc(S(N)(=O)=O)cc2)c1 | / | -22% | 6 | -3% | 20% | 4
O=C1N=C(N2CCOCC2)S/C1=C/c1ccc(-c2ccc(F)cc2)o1 | -27% | -4% | 2 | 5% | -4% | -9
Cc1nn(C)c(C)c1CNC(=O)Nc1ccc(Cl)cc1 | -2% | 0% | 73* | -3% | 0% | 145*
CCN(CC1CCCO1)C(=O)CCc1nnc(CCc2ccccc2)o1 (configuration not stated) | / | 1% | / | / | / | /
O=C1NC(=O)c2cc(NC(=O)C3COc4ccccc4O3)ccc21 (configuration not stated) | -1% | 1% | 19 | 0% | -1% | 22
SMILES | Sm TGR block | Tb PYK inh | Cycloheximide cs | LmPK inhibitor | FBPA Giardia inh | Shiga inhibitor
CN(CCCS(=O)(=O)[O-])c1ccc(/C=C/c2ccc3ccccc3[n+]2C)cc1 | 0% | -11% | 8 | -5% | -1% | 19
O=C(Cn1c(=O)n(CCc2ccccc2)c(=O)c2cccnc21)Nc1ccc(F)cc1 | -5% | 0% | / | / | / | /
O=C(Nc1ccc(Cl)cc1)Nc1ccccn1 | 7% | 1% | 41* | -3% | 9% | 103*
Cc1cc(C)cc(NC(=O)C(=O)NCC(c2cccnc2)N2CCc3ccccc3C2)c1 (configuration not stated) | -5% | -5% | / | / | / | /
Cc1ccc2c(c1)c1ncnc(N3CCC4(CC3)OCCO4)c1n2C | 0% | / | 33* | 0% | -2% | 64*
Cc1oc2ncn(CC(C)C)c(=O)c2c1C(=O)NCc1cccc(Cl)c1 | 0% | 2% | / | / | / | /
CN(C)S(=O)(=O)c1cccc(NC(=S)N2CCc3ccccc32)c1 | ? | -2% | 15 | 3% | -15% | 45
COC(=O)N1C(=O)[C@](c2ccccc2)(C(C)C)N1C(=O)OC | 0% | -7% | 9 | -3% | -6% | 6
CCOCCCN(C(=O)Cn1nnc2ccccc21)C(C(=O)NCc1ccco1)c1ccncc1 (configuration not stated) | 16µM* | -6% | -4 | 5% | -25% | -13
CCOC(=O)C(=O)Nc1ccc2c(c1)OCO2 | 3% | -22% | 13 | -20% | 5% | 35
CCOC(=O)c1sc(NC(=S)NC(=O)c2ccccc2Cl)c(C(=O)OCC)c1C | 8% | 0% | -3 | 4% | 7% | 24
O=C(COC(=O)c1cccc(S(=O)(=O)N2CCOCC2)c1)c1ccccc1 | 7% | -17% | 40* | 5% | -2% | 100*
CCC(O)c1cc2c(cc1NC(=O)c1ccc(C)cc1)OCCO2 (configuration not stated) | -21% | -2% | 17 | -5% | -6% | 34
N=c1oc2ccc3ccccc3c2cc1-c1nc(-c2ccccc2)cs1 | -23% | 0% | -2 | -1% | 2% | -2
O=C(N/N=C/c1c[nH]c2ccccc12)c1cccc(O)c1 | -3% | 2% | 26* | 1% | 0% | 70*
CCCCn1c(-c2csc(CC)c2)n[nH]c1=S | -2% | 4µM* | 6 | ? | 18% | -7
CCOC(=O)N1CCC(N2CCN(Cc3ccccc3)C(CCO)C2)CC1 (configuration not stated) | 16µM* | -4% | -1 | 5% | 4% | -3
Cc1ccc(C(=O)Nc2ccc3ccccc3c2)cc1 | -15% | -11% | -3 | 0% | -5% | -5
Cc1ccc(-c2noc(CCCc3ccccc3)n2)cc1 | -8% | -1% | 31* | -1% | -1% | 62*
Cn1cc([N+](=O)[O-])c(C(=O)N/N=C/c2ccc3c(c2)OCO3)n1 | -25% | -4% | 20* | 1% | 4% | 43*
CCCC12CN3CC(C)(CN(C1)C3c1ccc(OCc3ccccc3)cc1)C2=O (configuration not stated) | -2% | 2% | / | / | / | /
Cc1nc2ccccc2n1CCCOc1ccccc1 | 1% | -6% | 21* | -4% | -17% | 47*
O=C(NNC(=O)c1ccccc1[N+](=O)[O-])c1cccs1 | 2% | -1% | 14 | 5% | 2% | 13
CCC(C)(C)c1ccc2c(c1)C(=O)c1ccccc1C2=O | -9% | -2% | 62* | -19% | 4% | 37*
